Measured values reported in PubChem BioAssay AID1159580 (chemical genetic matrix, 2015).
Where “and” joins values, the source holds several entries; their conditions need not be identical. Equal values may be shown once. Out of some 5,500 compounds screened, about 2,000 (36%) were called active. Not shown: some 18% with an inconclusive outcome. No stated cut-off is given here; in the data, active means normalized growth mostly below about 0.91 (no sharp cut-off); inconclusive means no clear call, values can overlap the other calls; inactive means mostly above about 0.92. The list shows a part of the results.

Test: chemical genetic growth profiling, strain panel (AID 1159580);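 further: tested at 20 µM; growth read once vehicle control cultures reached saturation at 30 °C; 1 = growth at the plate median or of vehicle wells; lower values mean less growth of the strain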
Conditions: S. cerevisiae deletion strains, growth OD

Measured: normalized growth

CCCCCCC(C)OC(=O)COc1ccc(Cl)cc1Cl (configuration not stated)
inactive: locus YAL013W, strain DEP1, active compounds read low 0.981 | locus YAL021C, strain ccr4, active compounds read low 0.991 | locus YAL026C, strain drs2, active compounds read low 0.993 | locus YAL030W, strain snc1, active compounds read low 0.99 | locus YBL061C, strain skt5, active compounds read low 0.996 | locus YBR009C, strain hhf1, active compounds read low 0.985 | locus YBR021W, strain FUR4, active compounds read low 1 | locus YBR023C, strain chs3, active compounds read low 0.99 | locus YBR171W, strain sec66, active compounds read low 0.99 | locus YBR229C, strain ROT2, active compounds read low 0.996 | locus YBR231C, strain swc5, active compounds read low 0.984 | locus YBR279W, strain paf1, active compounds read low 0.994 | locus YCL011C, strain gbp2, active compounds read low 0.987 | locus YCL016C, strain dcc1, active compounds read low 0.988 | locus YCL029C, strain bik1, active compounds read low 1 | locus YCL061C, strain MRC1, active compounds read low 0.993 | locus YCL069W, strain vba3, active compounds read low 0.992 | locus YCR088W, strain abp1, active compounds read low 0.996 | locus YDL005C, strain med2, active compounds read low 0.996 | locus YDL035C, strain GPR1, active compounds read low 0.955 | locus YDL040C, strain nat1, active compounds read low 0.985 | locus YDL074C, strain BRE1, active compounds read low 0.968 | locus YDL101C, strain DUN1, active compounds read low 0.985 | locus YDL134C, strain PPH21, active compounds read low 1 | locus YDL185W, strain tfp1, active compounds read low 1.01 | locus YDL192W, strain arf1, active compounds read low 1 | locus YDR001C, strain nth1, active compounds read low 0.99 | locus YDR069C, strain doa4, active compounds read low 0.97 | locus YDR101C, strain arx1, active compounds read low 0.996 | locus YDR137W, strain rgp1, active compounds read low 0.987 | locus YDR150W, strain NUM1, active compounds read low 1.01 | locus YDR159W, strain sac3, active compounds read low 0.992 | locus YDR162C, strain NBP2, active compounds read low 0.939 | locus YDR195W, strain ref2 0.957 | locus YDR297W, strain sur2, active compounds read low 0.988 | locus YDR318W, strain mcm21, active compounds read low 1 | locus YDR334W, strain swr1, active compounds read low 0.988 | locus YDR335W, strain msn5, active compounds read low 0.994 | locus YDR388W, active compounds read low 1 | locus YDR392W, strain spt3, active compounds read low 0.997 | locus YDR502C, strain sam2, active compounds read low 1 | locus YEL003W, strain gim4, active compounds read low 0.988 | locus YEL037C, strain rad23, active compounds read low 0.995 | locus YEL061C, strain CIN8 (second series), active compounds read low 0.988 | locus YEL061C, strain CIN8, active compounds read low 0.986 | locus YER015W, strain faa2, active compounds read low 0.991 | locus YER016W, strain bim1, active compounds read low 0.99 | locus YER110C, active compounds read low 1 | locus YER111C, strain swi4, active compounds read low 1 | locus YER155C, strain BEM2 (second series), active compounds read low 0.989 | locus YER155C, strain BEM2, active compounds read low 0.976 | locus YER167W, strain BCK2, active compounds read low 0.986 | locus YFR010W, strain ubp6, active compounds read low 0.992 | locus YGL078C, strain dbp3, active compounds read low 0.996 | locus YGL086W, strain mad1, active compounds read low 0.997 | locus YGL167C, strain pmr1, active compounds read low 0.993 | locus YGL173C, strain kem1, active compounds read low 0.989 | locus YGL227W, strain vid30, active compounds read low 0.979 | locus YGL240W, strain doc1, active compounds read low 1 | locus YGL248W, strain PDE1, active compounds read low 0.991 | locus YGL253W, strain hxk2, active compounds read low 0.987 | locus YGR078C, strain PAC10, active compounds read low 0.988 | locus YGR135W, strain pre9, active compounds read low 1.01 | locus YGR229C, strain SMI1, active compounds read low 0.891 | locus YGR252W, strain gcn5, active compounds read low 1 | locus YHR013C, strain ard1, active compounds read low 0.988 | locus YHR027C, strain rpn1, active compounds read low 0.996 | locus YHR030C, strain SLT2, active compounds read low 0.974 and 1.03 | locus YHR079C, strain IRE1 (second series), active compounds read low 0.997 | locus YHR079C, strain IRE1, active compounds read low 1.02 | locus YHR094C, strain hxt1, active compounds read low 0.998 | locus YHR129C, strain ARP1, active compounds read low 0.977 | locus YHR142W, strain chs7, active compounds read low 0.988 | locus YHR200W, strain rpn10, active compounds read low 0.993 | locus YIL066C, strain RNR3, active compounds read low 0.963 | locus YIL073C, strain SPO22, active compounds read low 0.957 | locus YIL125W, strain kgd1, active compounds read low 0.996 | locus YIR030C, strain dcg1, active compounds read low 0.996 | locus YJL092W, strain hpr5, active compounds read low 0.994 | locus YJL095W, strain BCK1 (second series), active compounds read low 0.983 | locus YJL095W, strain BCK1, active compounds read low 0.94 and 1.03 | locus YJL115W, strain asf1, active compounds read low 0.989 | locus YJL129C, strain trk1, active compounds read low 0.953 | locus YJL134W, strain LCB3, active compounds read low 0.98 | locus YJL154C, strain vps35, active compounds read low 0.994 | locus YJL164C, strain tpk1, active compounds read low 0.969 | locus YJL166W, strain qcr8, active compounds read low 0.989 | locus YJL168C, strain set2, active compounds read low 1 | locus YJL187C, strain SWE1 (second series), active compounds read low 0.998 | locus YJL187C, strain SWE1, active compounds read low 0.992 | locus YJR043C, strain POL32, active compounds read low 0.969 | locus YJR066W, strain TOR1, active compounds read low 0.949
